Measured values as given in ChEMBL document CHEMBL5724796, “Tm Shift (DSF) assay results for EUbOPEN Chemogenomics Library” (2024).

How the values were obtained:
Conditions in all cases: Compound concentration 20.0 uM
[1] = target: Tyrosine-protein kinase ABL1 (Homo sapiens) (UniProt P00519)
[2] = target: Bromodomain-containing protein 4 (Homo sapiens) (UniProt O60885)
[3] = target: Cyclin-dependent kinase 2 (Homo sapiens) (UniProt P24941)
[4] = target: Casein kinase I isoform delta (Homo sapiens) (UniProt P48730)
Casein kinase I isoform delta (Homo sapiens), sequence (P48730 whole entry, looked up, canonical isoform): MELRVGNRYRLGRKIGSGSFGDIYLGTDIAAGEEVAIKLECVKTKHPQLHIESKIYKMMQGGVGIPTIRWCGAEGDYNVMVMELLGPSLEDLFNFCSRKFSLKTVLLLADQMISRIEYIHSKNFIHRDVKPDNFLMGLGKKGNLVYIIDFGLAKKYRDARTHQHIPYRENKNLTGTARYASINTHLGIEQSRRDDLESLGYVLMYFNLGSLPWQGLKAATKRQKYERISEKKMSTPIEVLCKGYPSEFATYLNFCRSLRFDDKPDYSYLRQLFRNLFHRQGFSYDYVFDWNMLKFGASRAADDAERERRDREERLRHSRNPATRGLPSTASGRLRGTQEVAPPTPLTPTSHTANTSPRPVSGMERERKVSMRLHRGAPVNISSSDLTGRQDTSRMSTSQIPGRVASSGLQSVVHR

[5] = target: Glycogen synthase kinase-3 beta (Homo sapiens) (UniProt P49841)
Glycogen synthase kinase-3 beta (Homo sapiens), sequence (P49841 whole entry, looked up): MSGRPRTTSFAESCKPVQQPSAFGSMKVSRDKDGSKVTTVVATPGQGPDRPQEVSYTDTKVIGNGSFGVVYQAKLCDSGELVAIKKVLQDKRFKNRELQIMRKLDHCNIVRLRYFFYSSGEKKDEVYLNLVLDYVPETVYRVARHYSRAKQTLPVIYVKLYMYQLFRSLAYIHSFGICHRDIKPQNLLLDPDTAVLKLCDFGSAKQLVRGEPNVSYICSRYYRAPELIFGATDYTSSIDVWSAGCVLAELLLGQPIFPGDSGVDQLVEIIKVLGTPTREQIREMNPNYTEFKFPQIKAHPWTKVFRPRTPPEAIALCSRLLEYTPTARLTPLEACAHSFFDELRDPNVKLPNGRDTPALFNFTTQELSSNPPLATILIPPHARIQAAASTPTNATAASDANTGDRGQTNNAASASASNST

[6] = target: Mitogen-activated protein kinase 1 (Homo sapiens) (UniProt P28482)
Mitogen-activated protein kinase 1 (Homo sapiens), sequence (P28482 whole entry): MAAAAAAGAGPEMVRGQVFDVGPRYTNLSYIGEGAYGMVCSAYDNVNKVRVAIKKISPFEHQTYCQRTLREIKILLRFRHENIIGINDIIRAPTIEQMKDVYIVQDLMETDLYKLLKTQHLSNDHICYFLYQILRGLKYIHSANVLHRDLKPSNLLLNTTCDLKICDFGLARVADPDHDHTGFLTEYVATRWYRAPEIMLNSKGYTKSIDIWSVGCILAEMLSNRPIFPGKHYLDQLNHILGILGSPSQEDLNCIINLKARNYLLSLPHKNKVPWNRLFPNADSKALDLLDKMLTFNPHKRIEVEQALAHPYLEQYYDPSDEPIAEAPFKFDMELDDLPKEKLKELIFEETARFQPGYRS

[7] = target: T1, Aurora kinase A (Homo sapiens) (UniProt O14965)
T1 sequence (whole entry): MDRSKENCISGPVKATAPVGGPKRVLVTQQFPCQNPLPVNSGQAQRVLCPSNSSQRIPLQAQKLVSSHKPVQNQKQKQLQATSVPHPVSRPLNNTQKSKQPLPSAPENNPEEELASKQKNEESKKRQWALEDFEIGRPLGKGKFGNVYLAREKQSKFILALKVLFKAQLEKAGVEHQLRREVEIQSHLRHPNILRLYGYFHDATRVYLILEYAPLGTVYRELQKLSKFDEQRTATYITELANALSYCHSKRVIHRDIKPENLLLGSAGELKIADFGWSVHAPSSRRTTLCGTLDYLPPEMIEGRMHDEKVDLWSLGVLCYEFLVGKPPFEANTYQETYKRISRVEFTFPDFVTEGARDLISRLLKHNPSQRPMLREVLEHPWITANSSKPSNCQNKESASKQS

[8] = target: T2, Transcription intermediary factor 1-alpha (Homo sapiens) (UniProt O15164)
T2 sequence (whole entry): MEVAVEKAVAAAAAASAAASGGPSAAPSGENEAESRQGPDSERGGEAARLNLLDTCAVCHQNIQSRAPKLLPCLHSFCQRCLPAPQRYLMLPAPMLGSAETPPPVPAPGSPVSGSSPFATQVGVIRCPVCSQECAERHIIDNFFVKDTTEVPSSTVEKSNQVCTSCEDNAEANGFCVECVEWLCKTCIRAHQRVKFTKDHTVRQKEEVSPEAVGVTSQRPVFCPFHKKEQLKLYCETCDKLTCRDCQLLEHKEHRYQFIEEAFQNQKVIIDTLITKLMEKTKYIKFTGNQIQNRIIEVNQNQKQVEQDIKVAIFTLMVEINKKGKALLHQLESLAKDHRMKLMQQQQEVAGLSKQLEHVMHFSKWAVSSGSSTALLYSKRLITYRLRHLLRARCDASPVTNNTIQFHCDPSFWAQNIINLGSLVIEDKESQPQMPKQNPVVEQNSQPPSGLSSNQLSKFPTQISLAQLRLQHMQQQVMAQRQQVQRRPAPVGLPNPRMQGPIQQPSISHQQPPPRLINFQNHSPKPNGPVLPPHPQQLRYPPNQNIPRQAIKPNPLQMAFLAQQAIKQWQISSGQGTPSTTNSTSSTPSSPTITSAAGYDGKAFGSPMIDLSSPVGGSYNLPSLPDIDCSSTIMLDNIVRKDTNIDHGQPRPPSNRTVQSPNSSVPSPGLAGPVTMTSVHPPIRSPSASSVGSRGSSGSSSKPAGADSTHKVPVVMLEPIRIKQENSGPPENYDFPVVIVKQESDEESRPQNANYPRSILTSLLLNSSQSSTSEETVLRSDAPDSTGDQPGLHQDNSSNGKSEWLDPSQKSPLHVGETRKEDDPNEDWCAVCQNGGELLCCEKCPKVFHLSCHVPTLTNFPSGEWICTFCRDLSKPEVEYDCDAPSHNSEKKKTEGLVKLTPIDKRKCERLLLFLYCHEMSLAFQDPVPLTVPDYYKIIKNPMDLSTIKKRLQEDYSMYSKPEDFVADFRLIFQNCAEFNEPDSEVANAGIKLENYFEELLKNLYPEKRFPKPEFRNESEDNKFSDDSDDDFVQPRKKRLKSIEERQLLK

Tyrosine-protein kinase ABL1 (Homo sapiens), sequence (P00519 whole entry): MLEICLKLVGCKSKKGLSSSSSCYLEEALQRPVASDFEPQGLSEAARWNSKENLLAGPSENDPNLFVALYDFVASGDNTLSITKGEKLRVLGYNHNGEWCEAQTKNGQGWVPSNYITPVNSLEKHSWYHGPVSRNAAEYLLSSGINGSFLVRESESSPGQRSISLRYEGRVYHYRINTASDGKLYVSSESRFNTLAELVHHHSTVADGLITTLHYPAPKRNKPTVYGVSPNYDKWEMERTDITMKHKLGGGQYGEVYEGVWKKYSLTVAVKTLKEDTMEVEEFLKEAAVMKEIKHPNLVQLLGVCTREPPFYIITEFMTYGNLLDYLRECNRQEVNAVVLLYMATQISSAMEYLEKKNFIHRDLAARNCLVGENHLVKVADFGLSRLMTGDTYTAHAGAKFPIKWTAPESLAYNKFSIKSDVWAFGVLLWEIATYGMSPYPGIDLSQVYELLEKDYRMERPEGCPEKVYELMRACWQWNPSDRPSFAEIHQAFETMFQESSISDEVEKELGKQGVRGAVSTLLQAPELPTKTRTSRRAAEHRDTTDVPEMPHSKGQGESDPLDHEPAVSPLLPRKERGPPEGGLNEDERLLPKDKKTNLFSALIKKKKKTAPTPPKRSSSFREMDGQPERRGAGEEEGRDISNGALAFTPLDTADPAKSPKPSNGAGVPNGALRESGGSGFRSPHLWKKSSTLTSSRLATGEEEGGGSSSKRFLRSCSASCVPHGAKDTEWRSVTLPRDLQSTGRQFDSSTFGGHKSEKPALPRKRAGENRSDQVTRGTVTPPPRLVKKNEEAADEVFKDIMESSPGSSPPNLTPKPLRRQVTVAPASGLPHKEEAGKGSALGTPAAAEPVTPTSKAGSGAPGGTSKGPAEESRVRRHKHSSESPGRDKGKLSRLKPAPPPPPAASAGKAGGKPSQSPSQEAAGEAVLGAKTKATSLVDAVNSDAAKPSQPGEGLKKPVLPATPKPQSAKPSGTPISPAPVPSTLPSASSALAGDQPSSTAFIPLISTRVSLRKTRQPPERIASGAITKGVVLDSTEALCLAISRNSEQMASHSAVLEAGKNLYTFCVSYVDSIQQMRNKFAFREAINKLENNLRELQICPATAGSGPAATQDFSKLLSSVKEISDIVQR

| SMILES | ΔTm [1] [°C] | ΔTm [2] [°C] | ΔTm [3] [°C] | ΔTm [4] [°C] | ΔTm [5] [°C] | ΔTm [6] [°C] | ΔTm [7] [°C] | ΔTm [8] [°C] | ΔTm ([5]; Protein concentration 2.0 uM) [°C] |
| --- | --- | --- | --- | --- | --- | --- | --- | --- | --- |
| N#Cc1nc2c(nc1C#N)-c1ccccc1C2=NOCc1ccccc1 | 0.19 | 1.2 | 3.11 | -0.93 | 0.13 | -0.23 | -1.52 | 1.99 | – |
| COC(=O)C[C@@H]1N=C(c2ccc(Cl)cc2)c2c(sc(C)c2C)-n2c(C)nnc21 | -0.09 | 12.3 | -0.41 | 0.16 | -0.01 | -0.21 | -1.3 | -0.91 | – |
| Nc1cccc(CNC(=O)c2ccc(Oc3ccc(OCc4cccc(F)c4)cc3)nc2)c1 | 1.07 | -0.91 | 0.38 | -0.56 | 1.13 | -0.86 | -1.57 | 0.24 | – |
| COc1ccc(N(C(=O)Oc2c(C)cccc2C)c2ccnc(Nc3ccc(N4CCN(C)CC4)cc3)n2)c(OC)c1 | 9.28 | -0.9 | 0.75 | 0.09 | 1.59 | 0.08 | 0.66 | -0.91 | – |
| O=C(NNc1ccccn1)c1ccccn1 | 0.12 | -1.77 | -0.03 | -0.33 | -0.62 | 0.17 | -0.43 | 0.92 | – |
| O=C(O)C1=CCCN(CCOC(c2ccc(C(F)(F)F)cc2)c2ccc(C(F)(F)F)cc2)C1 | 0.71 | -3.83 | -0.13 | -0.26 | -0.54 | 0.12 | -2.7 | 0.08 | – |
| C[C@]12O[C@H](C[C@]1(O)CO)n1c3ccccc3c3c4c(c5c6ccccc6n2c5c31)CNC4=O | – | -1.2 | 9.18 | 2.18 | 4.78 | 0.35 | 8.79 | -0.11 | – |
| C/C(=N\NC(=O)c1cccc(S(=O)(=O)N2CCOCC2)c1)c1cc(Cl)ccc1O | 0.81 | -2.01 | 0.83 | 0.6 | 1.53 | 0.14 | -0.56 | 2.31 | – |
| CCS(=O)(=O)N1CCC([C@@H](C)n2c(C)c(C(=O)NCc3c(OC)cc(C)[nH]c3=O)c3ccccc32)CC1 | 0.06 | -2.35 | 0.2 | 0.01 | -0.39 | -0.34 | -0.26 | -1 | – |
| Cc1sc2c(c1C)C(c1ccc(Cl)cc1)=N[C@@H](CC(=O)OC(C)(C)C)c1nnc(C)n1-2 | 0.27 | – | 0 | 0.21 | -0.11 | -0.24 | -0.4 | -1.48 | – |
| O=C1Cc2cc(C(=O)N[C@@H]3C[C@H]4CC[C@@H](C3)N4S(=O)(=O)CC3CCN(CCCC(F)(F)F)CC3)c(Cl)cc2N1 | -0.02 | -1.65 | 0.34 | 0.08 | -1.14 | -0.31 | -0.32 | -1.38 | – |
| COc1ccc(C(CN(C)C)C2(O)CCCCC2)cc1 (stereo not drawn) | 0.51 | -2.55 | -0.01 | -0.1 | -0.27 | 0.12 | -1.68 | -0.25 | – |
| Fc1ccc(C(OCCN2CCN(CCCc3ccccc3)CC2)c2ccc(F)cc2)cc1 | 0.53 | -4.03 | -0.37 | -0.45 | -0.66 | 0.05 | -2.65 | -0.53 | – |
| CC(C)n1nc(-c2cc3cc(O)ccc3[nH]2)c2c(N)ncnc21 | – | 2.33 | 2.02 | 5.15 | – | 0.14 | 3.86 | -0.37 | 2 |
| N[C@H]1CC[C@H](N[C@@H]2C[C@H]2c2ccccc2)CC1 | 0.04 | -1.89 | 0.04 | -0.14 | -0.74 | 0 | -1.42 | 0.93 | – |
| COc1cn(-c2ccc(-n3cccn3)cc2F)nc(-c2ccnn2-c2ccccc2)c1=O | 0.53 | 0.2 | 1.24 | 0.13 | 0.96 | 0.22 | -1.86 | -0.41 | – |
| N#Cc1ccc([C@H]2CCCC[C@H]2O)cc1C(F)(F)F | 0.55 | -1.51 | 0.11 | 0.3 | -0.43 | -0.24 | -1.09 | -1.04 | – |
| COc1cc(C)[nH]c(=O)c1CNC(=O)c1c(C)n([C@H](C)C2CCN(CC(F)(F)F)CC2)c2ccccc12 | 0.27 | -2.03 | -0.09 | 0.08 | -0.64 | -0.27 | 0.25 | -1.56 | – |
| CC(C)=C[C@H]1C[C@H](C)[C@]2(CC[C@]3(C)C[C@H]4[C@H](C(=O)C[C@@]4(C)O)/C(C=O)=C\C[C@H]32)O1 | -0.34 | -1.06 | -0.29 | -0.36 | -0.53 | -0.16 | -1.12 | -1.12 | – |
| Cc1ccc(N2C(=O)/C(=C/C=C/c3ccco3)C(=O)NC2=S)cc1Cl | 0.75 | -2.47 | -0.73 | 0.31 | -1.52 | -1.33 | -0.68 | -2.21 | – |
| O=C(N1CCCC[C@@H]1Cc1ccccc1)n1cc(-c2ccc(-c3ccccc3)cc2)nn1 | 0.24 | -2.3 | 0.21 | -1.21 | -0.59 | -0.45 | -2.78 | 2.73 | – |
| O=C(N1CCCC[C@H]1Cc1ccccc1)n1cc(-c2ccc(-c3ccccc3)cc2)nn1 | 0.09 | 5.42 | 0.51 | -0.09 | -2.39 | -0.72 | -1.72 | 1.36 | – |
